Results filed as inconclusive are left out. A call without a number means that no potency is given here. Values without a mark were called inactive. The source made the active and inactive calls. Calls come from the whole dose curve; as a rule, active = well fitted inhibition curve with a large enough effect; inconclusive = small, poorly fitted or top-dose-only effect; inactive = flat fitted curve, though single readings scatter.
Assay: P-glycoprotein substrates identified in KB-8-5-11 adenocarcinoma cell line, qHTS therapeutic library screen (AID 1346987); note: nearly all actives have a fitted effect of over 65% in size
Conditions: KB-8-5-11 (P-gp overexpressing) viability, CellTiter-Glo, 72 h; series mostly up to 44.5 µM
Procedure, shortened: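 KB-8-5-11: colchicine-selected sub-line of KB-3-1 over-expressing P-gp; assay medium lacked colchicine. 72 h drug exposure at 37 degree C, CellTiter-Glo.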
Potency is the fitted concentration of half-maximal effect.

Compound	activity change, negative = cytotoxicity	Potency
CC(=O)N[C@H]1[C@H](O[C@H]2CC[C@@]3(C)C(CC[C@]4(C)C3CC=C3C5CC(C)(C)CC[C@]5(C(=O)O)[C@H](O)C[C@]34C)C2(C)C)O[C@H](CO[C@@H]2OC[C@H](O)[C@H](O)[C@H]2O[C@@H]2OC[C@@H](O)[C@H](O)[C@H]2O)[C@@H](O)[C@@H]1O (some centres undefined)	5.39% [at 9.29 µM]	
CN1CCN(C2CCC(n3cc(-c4ccc(Oc5ccccc5)cc4)c4c(N)ncnc43)CC2)CC1 (centres undefined)		5.8 µM (active)
CN(CCc1ccc(Nc2ncc(-c3cccnc3)s2)cc1)Cc1ccccc1		inactive
O=C(OC[C@@]1(O)CO[C@@H](O[C@H]2[C@H](Oc3ccc(O)cc3)O[C@H](CO)[C@@H](O)[C@@H]2O)[C@@H]1O)c1ccc(O)cc1		inactive
C=CC(=O)Nc1cc(Nc2nccc(-c3c[nH]c4ccccc34)n2)c(OC)cc1N(C)CCN(C)C		6.51 µM (active)
COc1cc(/C=C/C(=O)O[C@H]2[C@H](O)[C@@H](CO)O[C@@]2(CO)O[C@H]2O[C@H](CO)[C@@H](O)[C@H](O)[C@H]2O)ccc1O		inactive
C[C@@H]1O[C@@H](O[C@H]2[C@H](O)[C@@H](O)[C@H](OC3CCC4(C)C5CCC(C)(C(CO)OC6OC(CO)C(O)C(O)C6O)CC5=CCC4C3(C)C)O[C@@H]2CO)[C@H](O)[C@H](O)[C@H]1O (some centres undefined)		inactive
CC(C)c1cc(C(=O)N2CC[C@@H](NC(=O)C3CC3)C2)n[nH]1		inactive
C/C=C/c1cc(OC)c2c(c1)[C@@H](C)[C@@H](c1ccc(O)c(OC)c1)O2		inactive
